# Laboratory results published in PubChem BioAssay (EPA / NIEHS).
# Some compounds were tested as several samples or in several runs, with calls that do not always agree. Activity calls are given as the source filed them. How the source made its calls, unless noted: active means hit-call score of the fitted dose curve at least 0.9, where 1 is the maximum; inactive means score below 0.9.
# Assays:
# DIO2 (gene 1734) = experiment: CCTE_GLTED_hDIO2: CCTE's human Deiodinase 2 (DIO2) Inhibition Assay, Great Lakes Toxicology and Ecology Division (GLTED) Lab (AID 2284050; active means hit-call score of the fitted dose curve at least 0.9, where 1 is the maximum)
# Summary of the method: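 Iodide released by human deiodinase 2 over 3 h with test chemical, measured spectrophotometrically via Sandell-Kolthoff cerium/arsenic reaction. Run n=3; inhibition referenced to DMSO.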
# [1] = CCTE_Shafer_MEA_dev_per_burst_interspike_interval: CCTE's Neural Network Formation Assay for Burst Interspike Interval, Shafer Lab (AID 2284044);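 further: mean spike spacing inside bursts as AUC over recordings on days 5 7 9 12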;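 on AC50: potency for a decrease of within-burst interspike interval below DMSO level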
# Summary of the method: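 Spontaneous activity of maturing rat cortical networks is recorded on DIV 5, 7, 9 and 12 under chronic compound exposure beginning at plating. Endpoint: burst interspike interval well-mean, collapsed into trapezoidal AUC and fitted in the negative direction relative to DMSO.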
# [2] = CCTE_Shafer_MEA_dev_burst_duration_mean: CCTE's Neural Network Formation Assay for Mean Burst Duration, Shafer Lab (AID 2284045);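 on AC50: curve fitted for loss meaning shorter burst duration than DMSO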
# Summary of the method: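 Mean single-electrode burst duration (first to last spike), averaged over bursting electrodes per well, then integrated as area-under-curve across recordings at days 5, 7, 9 and 12. Rat cortical cultures on MEAs, compound present from plating, refreshed at feeds.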
# [3] = CCTE_Shafer_MEA_dev_interburst_interval_mean: CCTE's Neural Network Formation Assay for Mean Interburst Interval, Shafer Lab (AID 2284046);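 further: well-mean interburst interval of bursting electrodes as AUC over four recording days; curve fitted for decrease in interburst interval relative to DMSO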
# Summary of the method: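 Developing rat cortical networks on 48-well MEAs receive compound from the day of plating. Burst intervals from each active electrode are averaged per well, and AUC over the recording days is fitted in the negative direction against DMSO.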
# [4] = CCTE_Shafer_MEA_dev_inter_network_spike_interval_mean: CCTE's Neural Network Formation Assay for Mean Inter-network Spike Interval, Shafer Lab (AID 2284047);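 on AC50: potency for a decrease in mean inter-network spike interval below DMSO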
# Summary of the method: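 Rat cortical cultures, 1.5 x 10^5 cells/well on 48-well MEA plates; continuous exposure days 0–12, medium and compound refreshed DIV 5, 9. Mean time between consecutive network-spike peaks; AUC across DIV 5/7/9/12; DMSO baseline, negative fitting direction.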
# [5] = CCTE_Shafer_MEA_dev_network_spike_number: CCTE's Neural Network Formation Assay for Number of Network Spikes, Shafer Lab (AID 2284048);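 further: synchronized bursts across electrodes counted on days 5 7 9 12 and integrated as AUC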;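 on AC50: fit as a loss of signal meaning fewer network spikes than DMSO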
# Summary of the method: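 Number of network spikes (coordinated firing across electrodes) recorded on days 5, 7, 9 and 12 and summarised as area under the curve. Rat cortical cultures on MEA, continuous compound exposure with full medium/treatment exchange at DIV 5 and 9.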
# [6] = CCTE_Shafer_MEA_dev_network_spike_peak: CCTE's Neural Network Formation Assay for Mean Number of Electrodes in Network Spike, Shafer Lab (AID 2284049);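 on AC50: fitted for loss of signal meaning fewer electrodes in network spikes than DMSO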
# Summary of the method: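 Rat cortical primary culture, 1.5 x 10^5 cells/well, 48-well MEA (16 electrodes/well). Dosing day 0 through DIV 12, full media/compound exchange DIV 5, 9. AxIS adaptive spike detection; AUC over days 5/7/9/12; loss-of-signal vs DMSO.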
# [7] = CCTE_Shafer_MEA_dev_spike_duration_mean: CCTE's Neural Network Formation Assay for Mean Spike Duration, Shafer Lab (AID 2284051);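 further: mean network spike duration pooled as area under curve over DIV 5 to 12 recordings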;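 on AC50: potency for a decrease in mean network spike duration versus DMSO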
# Summary of the method: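 Readout is the average length of network spikes, clustered firing across electrodes, summed over DIV 5, 7, 9 and 12 as area under the curve. Neurons from rat cortex developed networks on MEA plates under continuous 12-day exposure.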
# [8] = CCTE_Shafer_MEA_dev_network_spike_duration_std: CCTE's Neural Network Formation Assay for Standard Deviation of Network Spike Duration, Shafer Lab (AID 2284052);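 further: hits are decreases in network spike duration SD versus DMSO vehicle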
# Summary of the method: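 Read-out is the trapezoidal area-under-the-curve across recordings made on days 5, 7, 9 and 12, fitted in the negative direction against DMSO baseline. Neurons were primary rat cortical cells treated from day 0, with treatment renewed at each feed.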
# [9] = CCTE_Shafer_MEA_dev_per_network_spike_spike_number_mean: CCTE's Neural Network Formation Assay for Mean Number of Spikes in a Network Spike, Shafer Lab (AID 2284053);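 on AC50: fitted as decrease in spikes per network spike relative to DMSO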
# Summary of the method: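 Continuous twelve-day exposure of developing rat cortical networks grown over 16 microelectrodes per well; spontaneous firing is captured at four time points, and the per-network-spike spike number is integrated over development by trapezoidal AUC.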
structure (smiles),measurement,setting,value
Cc1cc(Cc2cc(C)cc(C(C)(C)C)c2O)c(O)c(C(C)(C)C)c1,AC50,DIO2 (gene 1734),97600 nM (active)
O=C(O)CCC(F)(F)C(F)(F)C(F)(F)C(F)(F)C(F)(F)F,outcome,[1],inactive
same,outcome,[2],inactive
same,outcome,[3],inactive
same,outcome,[4],inactive
same,outcome,[5],inactive
same,outcome,[6],inactive
same,outcome,[7],inactive
same,outcome,[8],inactive
same,outcome,[9],inactive
COC(=O)C(F)(F)C(F)(F)C(F)(F)F,outcome,[1],inactive
same,outcome,[2],inactive
same,outcome,[3],inactive
same,outcome,[4],inactive
same,outcome,[5],inactive
same,outcome,[6],inactive
same,outcome,[7],inactive
same,outcome,[8],inactive
same,outcome,[9],inactive
CCCCCCCCCC=CCC1CC(=O)OC1=O (configuration not stated),AC50,DIO2 (gene 1734),64300 nM (active)
CN(CCO)S(=O)(=O)C(F)(F)C(F)(F)C(F)(F)C(F)(F)C(F)(F)C(F)(F)C(F)(F)C(F)(F)F,outcome,[1],inactive
same,outcome,[2],inactive
same,outcome,[3],inactive
same,outcome,[4],inactive
same,outcome,[5],inactive
same,outcome,[6],inactive
same,outcome,[7],inactive
same,outcome,[8],inactive
same,outcome,[9],inactive
CN(Cc1cnc2nc(N)nc(N)c2n1)c1ccc(C(=O)N[C@@H](CCC(=O)O)C(=O)O)cc1,AC50,[1],2980 nM (active)
same,AC50,[2],72.8 nM (active)
same,AC50,[3],136 nM (active)
same,AC50,[4],30.8 nM (active)
same,AC50,[5],25.8 nM (active)
same,AC50,[6],27.9 nM (active)
same,AC50,[7],34.3 nM (active)
same,AC50,[8],42.2 nM (active)
same,AC50,[9],25.8 nM (active)
O=P(O)(O)CCC(F)(F)C(F)(F)C(F)(F)C(F)(F)C(F)(F)C(F)(F)C(F)(F)C(F)(F)F,outcome,[1],inactive
same,outcome,[2],inactive
same,AC50,[3],8600 nM (active)
same,outcome,[4],inactive
same,AC50,[5],4290 nM (active)
same,AC50,[6],4220 nM (active)
same,AC50,DIO2 (gene 1734),146000 nM (active)
same,AC50,[7],7740 nM (active)
same,outcome,[8],inactive
same,AC50,[9],4230 nM (active)
O=C(F)C(F)(F)C(F)(F)C(F)(F)C(F)F,outcome,[1],inactive
same,outcome,[2],inactive
same,outcome,[3],inactive
same,outcome,[4],inactive
same,outcome,[5],inactive
same,outcome,[6],inactive
same,outcome,[7],inactive
same,outcome,[8],inactive
same,outcome,[9],inactive
O=C(CC(=O)C(F)(F)C(F)(F)C(F)(F)F)c1cccs1,outcome,[1],inactive
same,outcome,[2],inactive
same,AC50,[3],5430 nM (active)
same,outcome,[4],inactive
same,outcome,[5],inactive
same,AC50,[6],7420 nM (active)
same,AC50,[7],7700 nM (active)
same,outcome,[8],inactive
same,AC50,[9],3720 nM (active)
FC(F)=C(F)C(F)(F)C(F)(F)C(F)(F)C(F)F,outcome,[1],inactive
same,outcome,[2],inactive
same,outcome,[3],inactive
same,outcome,[4],inactive
same,outcome,[5],inactive
same,outcome,[6],inactive
same,outcome,[7],inactive
same,outcome,[8],inactive
same,outcome,[9],inactive
O=CC(F)(F)C(F)(F)C(F)(F)C(F)F,outcome,[1],inactive
same,outcome,[2],inactive
same,outcome,[3],inactive
same,outcome,[4],inactive
same,outcome,[5],inactive
same,outcome,[6],inactive
same,outcome,[7],inactive
same,outcome,[8],inactive
same,outcome,[9],inactive
O=C(CCCN1CCC(O)(c2ccc(Cl)cc2)CC1)c1ccc(F)cc1,AC50,[1],1780 nM (active)
same,AC50,[2],1290 nM (active)
same,AC50,[3],3120 nM (active)
same,outcome,[4],inactive
same,AC50,[5],568 nM (active)
same,AC50,[6],2020 nM (active)
same,AC50,[7],1780 nM (active)
same,AC50,[8],1880 nM (active)
same,AC50,[9],753 nM (active)
O=C(OC(=O)C(F)(F)C(F)(F)F)C(F)(F)C(F)(F)F,outcome,[1],inactive
same,outcome,[2],inactive
same,outcome,[3],inactive
same,outcome,[4],inactive
same,outcome,[5],inactive
same,outcome,[6],inactive
same,outcome,[7],inactive
same,outcome,[8],inactive
same,outcome,[9],inactive
O=C(O)C(F)(F)OC(F)(F)C(F)(F)OC(F)(F)C(F)(F)OC(F)(F)C(F)(F)C(F)(F)C(F)(F)F,outcome,[1],inactive
same,outcome,[2],inactive
same,outcome,[3],inactive
same,outcome,[4],inactive
same,outcome,[5],inactive
same,outcome,[6],inactive
same,AC50,DIO2 (gene 1734),60500 nM (active)
same,outcome,[7],inactive
same,outcome,[8],inactive
same,outcome,[9],inactive
CC(=O)Nc1ccc(O)cc1,outcome,[1],inactive
same,AC50,[2],22500 nM (active)
same,outcome,[2],inactive
same,outcome,[3],inactive
same,outcome,[4],inactive
same,outcome,[5],inactive
same,outcome,[6],inactive
same,outcome,[7],inactive
same,outcome,[8],inactive
same,outcome,[9],inactive
O=P(O)(O)CCC(F)(F)C(F)(F)C(F)(F)C(F)(F)C(F)(F)C(F)(F)F,outcome,[1],inactive
same,outcome,[2],inactive
same,outcome,[3],inactive
same,outcome,[4],inactive
same,outcome,[5],inactive
same,outcome,[6],inactive
same,outcome,[7],inactive
same,outcome,[8],inactive
same,outcome,[9],inactive
Nc1ccn([C@@H]2O[C@H](CO)[C@@H](O)C2O)c(=O)n1 (some centres not stated),AC50,[1],850 nM (active)
same,AC50,[2],856 nM (active)
same,AC50,[3],695 nM (active)
same,outcome,[4],inactive
same,AC50,[5],125 nM (active)
same,AC50,[6],329 nM (active)
same,AC50,[7],358 nM (active)
same,AC50,[8],239 nM (active)
same,AC50,[9],205 nM (active)
CCCCCCCCCCCC,AC50,DIO2 (gene 1734),24500 nM (active)
OCC(F)(F)C(F)(F)C(F)(F)C(F)(F)C(F)(F)C(F)(F)C(F)(F)C(F)(F)C(F)(F)C(F)(F)C(F)(F)F,outcome,[1],inactive
same,outcome,[2],inactive
same,AC50,[3],26400 nM (active)
same,outcome,[3],inactive
same,outcome,[4],inactive
same,outcome,[5],inactive
same,AC50,[6],8240 nM (active)
same,outcome,[6],inactive
same,AC50,[7],6130 nM (active)
same,outcome,[7],inactive
same,outcome,[8],inactive
same,AC50,[9],6630 nM (active)
same,outcome,[9],inactive
C=CC(F)(F)C(F)(F)C(F)(F)C(F)(F)F,outcome,[1],inactive
same,outcome,[2],inactive
same,outcome,[3],inactive
same,outcome,[4],inactive
same,outcome,[5],inactive
same,outcome,[6],inactive
same,outcome,[7],inactive
same,outcome,[8],inactive
same,outcome,[9],inactive
O=C(F)C(F)(F)C(F)(F)C(F)(F)C(=O)F,outcome,[1],inactive
same,outcome,[2],inactive
same,outcome,[3],inactive
same,outcome,[4],inactive
same,outcome,[5],inactive
same,outcome,[6],inactive
same,outcome,[7],inactive
same,outcome,[8],inactive
same,outcome,[9],inactive
NC(C(F)(F)F)C(F)(F)F,outcome,[1],inactive
same,outcome,[2],inactive
same,outcome,[3],inactive
same,outcome,[4],inactive
same,outcome,[5],inactive
same,outcome,[6],inactive
same,outcome,[7],inactive
same,outcome,[8],inactive
same,outcome,[9],inactive
O=C(C=C(O)C(F)(F)F)C(F)(F)F,outcome,[1],inactive
same,outcome,[2],inactive
same,outcome,[3],inactive
same,outcome,[4],inactive
same,outcome,[5],inactive
same,outcome,[6],inactive
same,outcome,[7],inactive
same,outcome,[8],inactive
same,outcome,[9],inactive
CN(C)CCOC(c1ccccc1)c1ccccc1,outcome,[1],inactive
same,outcome,[2],inactive
same,outcome,[3],inactive
same,outcome,[4],inactive
same,outcome,[5],inactive
same,AC50,[6],10000 nM (active)
same,AC50,[7],10000 nM (active)
same,outcome,[8],inactive
same,outcome,[9],inactive
COC(=O)C(F)(F)C(F)(F)C(F)(F)C(F)(F)C(F)(F)F,outcome,[1],inactive
same,outcome,[2],inactive
same,outcome,[3],inactive
same,outcome,[4],inactive
same,outcome,[5],inactive
same,outcome,[6],inactive
same,outcome,[7],inactive
same,outcome,[8],inactive
same,outcome,[9],inactive
CC(C)c1c(C(=O)Nc2ccccc2)c(-c2ccccc2)c(-c2ccc(F)cc2)n1CC[C@@H](O)C[C@@H](O)CC(=O)O,AC50,[1],25.5 nM (active)
same,AC50,[2],10.5 nM (active)
same,AC50,[3],8.32 nM (active)
same,AC50,[4],7.22 nM (active)
same,AC50,[5],5.74 nM (active)
same,AC50,[6],6.41 nM (active)
same,AC50,[7],4.74 nM (active)
same,AC50,[8],2.68 nM (active)
same,AC50,[9],8.16 nM (active)
FCOC(C(F)(F)F)C(F)(F)F,outcome,[1],inactive
same,outcome,[2],inactive
same,outcome,[3],inactive
same,outcome,[4],inactive
same,outcome,[5],inactive
same,outcome,[6],inactive
same,outcome,[7],inactive
same,outcome,[8],inactive
same,outcome,[9],inactive
NC(=NCCCCCCN=C(N)/N=C(\N)Nc1ccc(Cl)cc1)/N=C(\N)Nc1ccc(Cl)cc1,AC50,DIO2 (gene 1734),13000 nM (active)
CCCCCCCCCCCCOS(=O)(=O)O,AC50,DIO2 (gene 1734),101000 nM (active)
O=CC(F)(F)C(F)(F)C(F)(F)F,outcome,[1],inactive
same,outcome,[2],inactive
same,outcome,[3],inactive
same,outcome,[4],inactive
same,outcome,[5],inactive
same,outcome,[6],inactive
same,outcome,[7],inactive
same,outcome,[8],inactive
same,outcome,[9],inactive
O=C1NS(=O)(=O)c2ccccc21,outcome,[1],inactive
same,outcome,[2],inactive
same,outcome,[3],inactive
same,outcome,[4],inactive
same,outcome,[5],inactive
same,outcome,[6],inactive
same,outcome,[7],inactive
same,outcome,[8],inactive
same,outcome,[9],inactive
CCCCCCCCCCCCOC(=O)c1cc(O)c(O)c(O)c1,AC50,DIO2 (gene 1734),82000 nM (active)
